IL1B secr inh: inhibitors of inflammasome signaling (IL-1 beta secretion) | THP-1 LPS/ATP IL-1B secretion, AlphaLISA, 16 h; hits give low values | activity change, % at 57.5 µM | 4.7% of 360,000 active; in the data active = activity change below about -50%; inconclusive = mostly about -30% to -49%
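Secreted IL-1B measured by AlphaLISA bead assay after 16 h compound exposure of THP-1 cells; compounds (final up to 57.5 uM) added 1 h before LPS (250 ng/mL) and ATP (1.25 mM) stimulation; lower signal means less secretion.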
TDP1 cell CPT: DT40-hTDP1 cell growth loss with CPT; chicken DT40 Tdp1-/-;hTDP1 cells + 20 nM CPT, ATP luminescence, 48 h; Potency, µM (series often up to 46.2 µM), usual class: inhibitors; 12% of 420,000 active; note: nearly all actives have a fitted effect of over 55% in size
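Chicken DT40 Tdp1-/- cells stably complemented with human TDP1 were seeded at 400 cells/well in medium containing 20 nM camptothecin, exposed to pin-transferred compounds, and grown at 37 °C for at least 48 hr. Viability was read as ATP luminescence.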
HT1080 IDH1KD tx: toxicity to HT-1080 IDH1 knockdown cells (counter line); 2% of 360,000 active; Potency, µM (series often up to 46.1 µM), most hits filed as cytotoxic; HT-1080 IDH1 knockdown viability, ATP luminescence, 48 h; AID 686971
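IDH1KD HT-1080 cells, 750/well, RPMI + 5% FBS; compound pinned after 2 h settling; 48 h, 37 °C; CellTiter-Glo luminescence; % activity normalised to DMSO and no-cell wells; curves fitted, classed by r2 and efficacy.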
HT1080NT lethal: kills 2HG-producing HT-1080-NT fibrosarcoma cells; HT-1080-NT fibrosarcoma viability, CellTiter-Glo ATP luminescence, 48 h; Potency, µM (series often up to 46.1 µM), most hits filed as cytotoxic; 1.6% of 360,000 active; AID 686970;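 note: NT is the 2HG producing partner of a matched IDH1 knockdown line; nearly all actives have a fitted effect of over 55% in size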
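Luminescent CellTiter-Glo readout after 48 hours of compound exposure at 37 degrees C defined viability of HT-1080-NT cells. Activity was normalized to DMSO wells and cell-free media wells; concentration-response curves were fitted and assigned curve classes.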
TDP1 cell noCPT: qHTS for Inhibitors of human tyrosyl-DNA phosphodiesterase 1 (TDP1): qHTS in cells in absence of CPT. DT40 Tdp1-/- hTDP1 cells, no CPT, ATP luminescence, 48 h. Potency, µM (highest dose often 46.2 µM), actives largely listed as inhibitors. 15% of 420,000 active. AID 686978, 2013; note: nearly all actives have a fitted effect of over 55% in size
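Compound effects on proliferation are scored in DT40 Tdp1-/-;hTDP1 cells in the absence of CPT. ATP levels (CellTiter-Glo luminescence) are recorded after a ≥48 hr, 37 °C incubation.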
Numbers stand for hits. Sampled rows, rich in hits. Any-hit rate of the full collection: about 19%. Unless noted, calls come from the whole dose curve; as a rule, active = well fitted curve in the direction sought with a large enough effect; inconclusive = small, poorly fitted or top-dose-only effect, or another doubt; inactive = no such curve, though single readings can be large; an effect the other way counts as inactive or inconclusive.

C[C@@H]1CN([C@@H](C)CO)C(=O)c2c(c3ccccc3n2C)-c2ccccc2CO[C@H]1CN(C)S(=O)(=O)c1ccc(C#N)cc1 was read as IL1B secr inh inactive, TDP1 cell CPT inactive, HT1080 IDH1KD tx inactive, HT1080NT lethal inactive and TDP1 cell noCPT inconclusive.
For CC(Cc1ccccc1)NC(=O)/C=C/C(=O)O (configuration not stated) the results were IL1B secr inh inactive, TDP1 cell CPT inactive, HT1080 IDH1KD tx inactive, HT1080NT lethal inactive and TDP1 cell noCPT inactive.
Screening COc1nc2ccccc2nc1N1CC1 returned IL1B secr inh inactive, TDP1 cell CPT 0.92µM, HT1080 IDH1KD tx inactive, HT1080NT lethal inactive and TDP1 cell noCPT 1.64µM.
COP(=O)(OC)c1nc(-c2cccc3ccccc23)oc1NCCc1ccccc1 was read as IL1B secr inh -95.3, TDP1 cell CPT inconclusive, HT1080 IDH1KD tx inconclusive, HT1080NT lethal inconclusive and TDP1 cell noCPT inconclusive.
Cc1cc(OCC(=O)OC(C)(C)C)c2c3c(c(=O)oc2c1)CCC3 was read as IL1B secr inh inactive, TDP1 cell CPT inactive, HT1080 IDH1KD tx inactive, HT1080NT lethal inactive and TDP1 cell noCPT inactive.
`CC(=O)C1C(N2CC2)CC2C3CCC4=CC(=O)CCC4(C)C3CCC21C` (configuration not stated) gave IL1B secr inh -61.2, TDP1 cell CPT 7.31µM, HT1080 IDH1KD tx inactive, HT1080NT lethal inactive and TDP1 cell noCPT 11.6µM.
Screening NS(=O)(=O)c1ccc(-c2ccc(C=C3C(=O)NC(=O)NC3=O)o2)cc1 returned IL1B secr inh inactive, TDP1 cell CPT inactive, HT1080 IDH1KD tx inactive, HT1080NT lethal inactive and TDP1 cell noCPT inactive.
O=C1NC(=O)C(CCc2ccncc2)(Cc2ccc3c(c2)OCO3)C(=O)N1CCc1ccccc1 (configuration not stated) was read as IL1B secr inh inactive, TDP1 cell CPT inconclusive, HT1080 IDH1KD tx inconclusive, HT1080NT lethal inactive and TDP1 cell noCPT 20.6µM.
Screening CNS(=O)(=O)c1ccc(-c2ccc(C=C3C(=O)NC(=O)NC3=O)o2)cc1 returned IL1B secr inh inactive, TDP1 cell CPT inactive, HT1080 IDH1KD tx inactive, HT1080NT lethal inactive and TDP1 cell noCPT inactive.
Cc1cc(NC(=O)c2cccn(Cc3ccccc3)c2=O)no1 was read as TDP1 cell CPT inactive and TDP1 cell noCPT inactive.
`S=C(NCCc1ccccc1)N1Cc2ccccc2-n2nncc2C1` gave IL1B secr inh inactive, TDP1 cell CPT inconclusive, HT1080 IDH1KD tx inactive, HT1080NT lethal inactive and TDP1 cell noCPT 20.6µM.
For Nc1nc(F)nc2c1ncn2[C@@H]1O[C@H](CO)[C@@H](O)[C@@H]1O the results were IL1B secr inh inactive, TDP1 cell CPT 0.206µM, HT1080 IDH1KD tx inconclusive, HT1080NT lethal inconclusive and TDP1 cell noCPT 0.164µM.
`CC1=Nc2ccccc2/C1=C/c1c(O)n(C)c(=O)[nH]c1=O` gave IL1B secr inh -102.9, TDP1 cell CPT inconclusive, HT1080 IDH1KD tx inactive, HT1080NT lethal inactive and TDP1 cell noCPT inconclusive.
Screening Cc1ccc(OC(=O)N(C)C[C@@H]2OCc3cnnn3CCCC(=O)N([C@@H](C)CO)C[C@@H]2C)cc1 returned IL1B secr inh inactive, TDP1 cell CPT inactive, HT1080 IDH1KD tx inactive, HT1080NT lethal inactive and TDP1 cell noCPT inconclusive.
Screening O=C(Nc1ccc2c(c1)OCO2)c1cccn(Cc2cccc([N+](=O)[O-])c2)c1=O returned TDP1 cell CPT inactive and TDP1 cell noCPT inactive.
COc1ccc(C=C(C#N)c2ccc(OC)cc2)cc1 was read as IL1B secr inh -58, TDP1 cell CPT inconclusive, HT1080 IDH1KD tx inactive, HT1080NT lethal inactive and TDP1 cell noCPT inconclusive.
For Cc1ccccc1-n1c(CF)nc2ccc(N)cc2c1=O the results were TDP1 cell CPT inactive and TDP1 cell noCPT inactive.
Screening COP(=O)(OC)C(O)C(Cl)(Cl)Cl (configuration not stated) returned TDP1 cell CPT inactive and TDP1 cell noCPT inactive.
Screening COC(=O)C1=C(c2cccc(OCc3ccccc3)c2)C[C@@H]2CC[C@H]1N2C(=O)NCc1ccc(F)cc1 returned IL1B secr inh inactive, TDP1 cell CPT inconclusive, HT1080 IDH1KD tx inactive, HT1080NT lethal inactive and TDP1 cell noCPT inconclusive.
`C[C@]12CCC(=O)C=C1CC[C@@H]1[C@@H]2C(=O)C[C@]2(C)C(=O)CC[C@@H]12` gave IL1B secr inh inactive, TDP1 cell CPT inactive, HT1080 IDH1KD tx inactive, HT1080NT lethal inactive and TDP1 cell noCPT inactive.
CCc1ccc(-n2nc(C)c3c(C(=O)NCCc4ccc(OC)c(OC)c4)cc(C)nc32)cc1 was read as TDP1 cell CPT 18µM and TDP1 cell noCPT 18µM.
For COc1cc(O)c2c(c1)/C=C/C[C@H](O)[C@H](O)C(=O)CCC[C@H](C)OC2=O the results were IL1B secr inh -81, TDP1 cell CPT inconclusive, HT1080 IDH1KD tx inactive, HT1080NT lethal inactive and TDP1 cell noCPT inconclusive.
Screening COc1ccc(CN2Cc3cnnn3-c3ccccc3C2C#N)cc1 (configuration not stated) returned IL1B secr inh -102, TDP1 cell CPT 1.8µM, HT1080 IDH1KD tx 6.5µM, HT1080NT lethal 8.2µM and TDP1 cell noCPT 1.8µM.
Screening O=C1NCCOC(=O)[C@H](Cc2ccc(F)cc2)CC/C=C/C[C@H]1CC(=O)N(CCO)Cc1ccccc1 returned IL1B secr inh inactive, TDP1 cell CPT inconclusive, HT1080 IDH1KD tx inactive, HT1080NT lethal inactive and TDP1 cell noCPT inconclusive.
For N#CC1c2ccccc2-n2nncc2CN1C(=O)CCc1ccccc1 (configuration not stated) the results were IL1B secr inh inactive, TDP1 cell CPT 15µM, HT1080 IDH1KD tx inactive, HT1080NT lethal inactive and TDP1 cell noCPT 10µM.
Screening O=C1CC[C@]2(O)C3Cc4ccc(O)c5c4C2(CCN3CC2CC2)C1O5 (some centres not stated) returned TDP1 cell CPT inactive and TDP1 cell noCPT inactive.
`CC1=C2CCC3C(CCC4=CC(=O)CCC43C)C2CC1` (configuration not stated) gave IL1B secr inh inactive, TDP1 cell CPT inconclusive, HT1080 IDH1KD tx inactive, HT1080NT lethal inactive and TDP1 cell noCPT 29.1µM.
`ClCCN1CCN(c2ccnc3cc(Cl)ccc23)CC1` gave IL1B secr inh -50, TDP1 cell CPT 13µM, HT1080 IDH1KD tx inactive, HT1080NT lethal inactive and TDP1 cell noCPT 15µM.
CN(C)CC1CCCCC1OC(=O)Cc1ccc(Cl)c([N+](=O)[O-])c1 (configuration not stated) was read as IL1B secr inh inactive, TDP1 cell CPT inactive, HT1080 IDH1KD tx inactive, HT1080NT lethal inactive and TDP1 cell noCPT inactive.
Screening CC1C(c2cccs2)=[N+]([O-])C(C)(C(=O)c2ccc(F)cc2)N1O (configuration not stated) returned IL1B secr inh inactive, TDP1 cell CPT inactive, HT1080 IDH1KD tx inactive, HT1080NT lethal inactive and TDP1 cell noCPT inactive.
Screening O=C(c1ccco1)c1cn(Cc2ccccc2)c2ccccc12 returned IL1B secr inh inactive, TDP1 cell CPT inactive, HT1080 IDH1KD tx inactive, HT1080NT lethal inactive and TDP1 cell noCPT inconclusive.
